The subject of assay [1] is Plasmodium falciparum Sir2 (PF13_0152, Sir2A). Nature of the assay: pfSir2 binders on small-molecule microarrays, primary screen, biochemical, small-molecule microarray, 635 nm fluorescence (AID 1098).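 Note: score merges spot fluorescence intensity with its signal-to-noise ratio.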 Particulars: small-molecule microarray binding, fluorescence 635 nm; higher = more signal.
Assay [2] in a line: small-molecule microarray binders of probe aDKK1, primary screen, biochemical, biotinylated probe, 635/667 nm fluorescence (AID 1099).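 Note: score merges 667nm spot fluorescence with signal to noise across triplicate slides.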 Particulars: higher = more signal.
A short description of assay [3]: small-molecule microarray binders of probe aCHRDL2, primary screen, biochemical, biotinylated probe, 635/667 nm fluorescence (AID 1100). Particulars: higher = more signal.
Assay [4] in a line: splicing luciferase reporter signal modulators, primary screen, spliceosome inhibition project, cell-based, HEK293, splice +/- reporter (AID 1101).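 Note: HEK293 cells carrying a splicing-competent luciferase reporter gene; test concentration not given here.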 Particulars: luminescence, 24 h, higher = more signal, called active from +8 up or from −8 down. Background: A reporter such as luciferase makes a cellular process visible.
Assay [5] concerns the target Fibroblast growth factor 10 (Homo sapiens) (UniProt O15520). The assay can be described thus: FGF10 binders on small-molecule microarrays, primary screen, biochemical, small-molecule microarray, 635 nm fluorescence (AID 1102). Particulars: FGF10 binding, fluorescence 635 nm, higher = more signal.
Assay [6] relates to glycogen synthase kinase-3 (GSK3A per assay name; protocol says GSK3B). Nature of the assay: GSK3 binders on small-molecule microarrays, primary screen, biochemical, small-molecule microarray, 635 nm fluorescence, GSK3A (AID 1103). Note: the record names both GSK3A and GSK3B. Conditions: small-molecule microarray binding, fluorescence 635 nm; higher = more signal.
For assay [7], the target named is Epidermal growth factor receptor (Homo sapiens) (UniProt P00533). Nature of the assay: EGFR binders on small-molecule microarrays, primary screen, biochemical, small-molecule microarray, 635 nm fluorescence (AID 1104).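 Note: score merges 667 nm emission intensity with spot signal to noise over triplicate slides.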 Particulars: EGFR binding, higher = more signal.
Epidermal growth factor receptor (Homo sapiens), sequence (P00533 whole entry, looked up): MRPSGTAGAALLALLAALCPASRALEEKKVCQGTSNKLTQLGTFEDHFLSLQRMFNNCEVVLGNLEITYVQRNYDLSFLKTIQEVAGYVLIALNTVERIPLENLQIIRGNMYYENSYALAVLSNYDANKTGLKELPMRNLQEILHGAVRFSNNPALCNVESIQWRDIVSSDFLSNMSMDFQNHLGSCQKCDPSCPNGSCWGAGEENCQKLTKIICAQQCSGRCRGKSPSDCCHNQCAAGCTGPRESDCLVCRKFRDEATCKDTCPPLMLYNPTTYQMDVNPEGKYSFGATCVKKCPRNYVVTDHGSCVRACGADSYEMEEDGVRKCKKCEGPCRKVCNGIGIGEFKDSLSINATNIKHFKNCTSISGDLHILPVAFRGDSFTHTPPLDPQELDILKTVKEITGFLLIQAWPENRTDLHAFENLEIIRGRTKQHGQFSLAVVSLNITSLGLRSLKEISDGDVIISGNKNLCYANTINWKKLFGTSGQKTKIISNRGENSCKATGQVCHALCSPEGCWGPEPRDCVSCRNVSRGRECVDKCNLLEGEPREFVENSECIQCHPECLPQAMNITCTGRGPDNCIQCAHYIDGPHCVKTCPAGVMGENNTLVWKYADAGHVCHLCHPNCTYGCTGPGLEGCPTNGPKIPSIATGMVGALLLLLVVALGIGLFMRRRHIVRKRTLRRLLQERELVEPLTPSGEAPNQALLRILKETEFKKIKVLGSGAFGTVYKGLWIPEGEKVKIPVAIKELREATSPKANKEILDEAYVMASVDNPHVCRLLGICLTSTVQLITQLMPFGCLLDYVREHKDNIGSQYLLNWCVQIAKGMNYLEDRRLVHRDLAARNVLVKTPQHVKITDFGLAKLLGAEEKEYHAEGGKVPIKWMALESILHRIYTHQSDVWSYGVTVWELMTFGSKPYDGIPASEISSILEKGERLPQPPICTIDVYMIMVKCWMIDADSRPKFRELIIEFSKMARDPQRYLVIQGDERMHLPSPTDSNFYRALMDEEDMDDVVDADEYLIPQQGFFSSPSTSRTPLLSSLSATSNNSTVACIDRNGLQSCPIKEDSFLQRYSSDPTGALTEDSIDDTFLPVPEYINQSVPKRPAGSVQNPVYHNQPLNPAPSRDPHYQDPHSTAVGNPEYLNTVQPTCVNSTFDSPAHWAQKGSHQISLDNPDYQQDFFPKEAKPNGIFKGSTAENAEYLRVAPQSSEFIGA
Assay [8] addresses Follistatin-related protein 3 (Homo sapiens) (UniProt O95633). The assay can be described thus: FSTL3 binders on small-molecule microarrays, primary screen, biochemical, small-molecule microarray, 635 nm fluorescence (AID 1105).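 Note: score merges emission near 667 nm and signal to noise per printed spot across three slides.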 Conditions: FSTL3 binding, higher = more signal.
The target of assay [9] is Dickkopf-related protein 1 (Homo sapiens) (UniProt O94907). The assay can be described thus: DKK1 binders on small-molecule microarrays, primary screen, biochemical, small-molecule microarray, 635 nm fluorescence scan (AID 1106).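 Note: score merges emission near 667 nm with signal to noise over three replicate slides.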 Particulars: DKK1 binding, higher = more signal.
Dickkopf-related protein 1 (Homo sapiens), sequence (O94907 whole entry, looked up): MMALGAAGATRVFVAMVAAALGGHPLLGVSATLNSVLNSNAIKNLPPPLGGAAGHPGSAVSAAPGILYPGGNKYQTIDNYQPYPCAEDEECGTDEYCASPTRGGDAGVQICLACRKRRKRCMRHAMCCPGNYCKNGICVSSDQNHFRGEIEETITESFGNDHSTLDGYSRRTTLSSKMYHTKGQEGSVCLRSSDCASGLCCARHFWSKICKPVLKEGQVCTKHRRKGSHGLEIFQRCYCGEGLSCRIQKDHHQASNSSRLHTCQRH
Assay [10] relates to Inhibin beta A chain (activin A). Nature of the assay: INHBA (activin A) binders on microarrays, primary screen, biochemical, small-molecule microarray, 635 nm fluorescence scan (AID 1107).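 Note: mouse activin A protein probed at 4.33 µg/mL on printed slides; score merges bound-protein fluorescence near 667 nm with spot signal-to-noise.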 Conditions: small-molecule microarray binding, higher = more signal.
The subject of assay [11] is Human papillomavirus type 1a protein E7 (residues 44-93). Nature of the assay: HPV1a E7 fragment binders on microarrays, primary screen, biochemical, small-molecule microarray, residues 44-93, 635 nm fluorescence (AID 1108).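 Note: E7 fragment applied at 1 µg/mL in TBST for 1 h at 4 C; score combines spot fluorescence with its signal to noise ratio.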 Conditions: small-molecule microarray binding, fluorescence 635 nm; higher = more signal.
Assay [12] can be described thus: modulators of HCV replicon luciferase signal, primary screen, HCV replication inhibitor project, Huh7 cells, luciferase reporter (AID 1109).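 Note: huh7 hepatoma cells harbouring a luciferase neomycin HCV replicon reporter; luciferase luminescence as measure of HCV replicon replication; test concentration not given here.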 Particulars: 48 h, higher = more signal. (In general: A replicon is a self-replicating genome or part of one, used to study replication in cells.)
The target in assay [13] is Left-right determination factor 2 (Homo sapiens) (UniProt O00292). The assay can be described thus: LEFTY2 binders on small-molecule microarrays, primary screen, biochemical, small-molecule microarray, 635 nm fluorescence scan (AID 1110). Particulars: LEFTY2 binding, higher = more signal.
Left-right determination factor 2 (Homo sapiens), sequence (O00292 whole entry, looked up): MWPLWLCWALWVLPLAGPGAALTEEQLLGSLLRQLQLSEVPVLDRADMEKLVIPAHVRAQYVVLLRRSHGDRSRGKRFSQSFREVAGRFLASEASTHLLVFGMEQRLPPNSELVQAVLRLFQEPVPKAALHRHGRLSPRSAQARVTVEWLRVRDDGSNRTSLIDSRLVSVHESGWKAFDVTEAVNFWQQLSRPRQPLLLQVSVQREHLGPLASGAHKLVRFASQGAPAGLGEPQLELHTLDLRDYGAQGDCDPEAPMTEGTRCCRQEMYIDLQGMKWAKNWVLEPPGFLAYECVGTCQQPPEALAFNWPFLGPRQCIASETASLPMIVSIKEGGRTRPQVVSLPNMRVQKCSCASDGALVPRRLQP
In assay [14] the target is Calmodulin-1 (Homo sapiens) (UniProt P0DP23). Nature of the assay: CALM1 binders on microarrays, EGTA buffer, profiling panel, biochemical, small-molecule microarray, Cy5-labelled CALM1 (AID 1111).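 Note: labelled calmodulin applied in Tris saline Tween buffer holding calcium plus EGTA and DTT.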 Conditions: Cy5-CALM1 binding fluorescence, higher = more signal.
For assay [15] the target is unchanged. The assay can be described thus: calcium-bound CALM1 binders on microarrays, profiling panel, artefact control for SMM control-protein annotation, biochemical, small-molecule microarray, Cy5-labelled CALM1, plus calcium (AID 1112).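 Note: score merges spot fluorescence with signal to noise from triplicate slides.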 Particulars: Cy5-CALM1 binding fluorescence, higher = more signal.
A short description of assay [16]: small-molecule microarray binders of probe aWnt5a, primary screen, biochemical, biotinylated probe, 635/667 nm fluorescence (AID 1113).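 Note: score merges 667 nm fluorescence intensity with signal-to-noise per printed feature.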 Particulars: higher = more signal.
A short description of assay [17]: small-molecule microarray binders of probe aShh, primary screen, biochemical, biotinylated probe, 635/667 nm fluorescence (AID 1114).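 Note: probe is biotin-labelled aShh protein from a stem cell growth factor screen; measures binding of labelled protein to compounds printed on the slide; score merges feature fluorescence at 667 nm with signal-to-noise.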 Particulars: higher = more signal.
Assay [18] can be described thus: small-molecule microarray binders of probe aNog, primary screen, biochemical, biotinylated probe, 635/667 nm fluorescence (AID 1115).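 Note: probe is biotinylated aNog protein used at 0.15 µg/mL for 1 h at 4 C; z-score combines 667 nm fluorescence of each spot with its signal to noise.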 Particulars: higher = more signal.
Assay [19] concerns the target Torsin-1A-interacting protein 1 (Homo sapiens) (UniProt Q5JTV8). The assay can be described thus: LAP1 binders from COS7 cell lysate, primary screen, small-molecule microarray, 635/667 nm fluorescence (AID 1116). Particulars: COS7-hLAP1 lysate binding, 635 nm fluorescence, higher = more signal.
Assay [20] deals with Alpha-bungarotoxin (Bungarus multicinctus) (UniProt P60615). The assay can be described thus: alpha-bungarotoxin binders on microarray, profiling panel, artefact control for SMM control protein annotation, biochemical, small-molecule microarray, Alexa647 label, 635/667 nm fluorescence (AID 1117). Particulars: alpha-BTX-A647 binding fluorescence, higher = more signal.
Alpha-bungarotoxin (Bungarus multicinctus), sequence (P60615 whole entry, looked up): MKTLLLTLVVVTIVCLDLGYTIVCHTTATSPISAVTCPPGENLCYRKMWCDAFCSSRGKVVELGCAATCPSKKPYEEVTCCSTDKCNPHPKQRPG

SMILES strings stand for the structures. Active and inactive are the calls of the source.

Fibroblast growth factor 10 (Homo sapiens), sequence (O15520 whole entry, looked up): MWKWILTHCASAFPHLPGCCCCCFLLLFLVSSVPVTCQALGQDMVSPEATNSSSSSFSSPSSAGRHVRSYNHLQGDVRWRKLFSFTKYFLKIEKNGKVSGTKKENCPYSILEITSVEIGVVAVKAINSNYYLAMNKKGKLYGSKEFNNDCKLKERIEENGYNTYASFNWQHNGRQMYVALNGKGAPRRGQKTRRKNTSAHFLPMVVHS
Torsin-1A-interacting protein 1 (Homo sapiens), sequence (Q5JTV8 whole entry, looked up): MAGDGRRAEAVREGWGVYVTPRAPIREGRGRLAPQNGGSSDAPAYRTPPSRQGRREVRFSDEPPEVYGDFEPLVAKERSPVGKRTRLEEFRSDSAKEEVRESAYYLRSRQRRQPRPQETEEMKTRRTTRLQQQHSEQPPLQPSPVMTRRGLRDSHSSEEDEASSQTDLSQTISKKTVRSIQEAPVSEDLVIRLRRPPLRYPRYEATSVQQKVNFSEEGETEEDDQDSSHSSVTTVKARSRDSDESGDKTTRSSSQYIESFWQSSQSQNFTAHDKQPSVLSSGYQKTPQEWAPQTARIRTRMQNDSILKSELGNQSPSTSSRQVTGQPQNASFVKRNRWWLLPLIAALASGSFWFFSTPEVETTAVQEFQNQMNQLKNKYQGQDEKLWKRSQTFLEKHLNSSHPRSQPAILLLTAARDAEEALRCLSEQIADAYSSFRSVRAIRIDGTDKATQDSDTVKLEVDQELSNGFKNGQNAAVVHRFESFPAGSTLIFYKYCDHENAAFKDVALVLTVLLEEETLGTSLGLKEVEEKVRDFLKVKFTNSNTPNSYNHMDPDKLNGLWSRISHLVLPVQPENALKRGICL
Follistatin-related protein 3 (Homo sapiens), sequence (O95633 whole entry, looked up): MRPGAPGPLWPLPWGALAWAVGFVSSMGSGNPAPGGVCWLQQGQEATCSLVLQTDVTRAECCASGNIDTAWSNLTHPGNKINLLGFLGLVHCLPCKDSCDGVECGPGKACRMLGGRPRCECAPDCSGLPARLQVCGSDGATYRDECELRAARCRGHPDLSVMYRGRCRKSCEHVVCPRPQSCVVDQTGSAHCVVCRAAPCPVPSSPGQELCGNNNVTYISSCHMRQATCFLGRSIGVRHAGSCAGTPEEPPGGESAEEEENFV

As to `CC(C)CON=C1C[C@@H](O)[C@@H](O)[C@@H]2[C@@H]3C(=O)N(Cc4ccc5c(c4)OCO5)C(=O)[C@@H]3CC[C@@H]12`, the composite z-score in [1] is 0.409; in assay [2], -0.218; in assay [3], -0.208; in assay [5], 0.0677; in [6] it was -0.315; in [7] it was -0.203. For the same molecule, the composite z-score was -0.0661 in assay [8]; -0.337 in [9]; -0.0043 in assay [10]; 0.44 in [11]; -0.119 in assay [13]; 0.349 in [14]. Besides, the composite z-score in assay [15] is -0.311; in [16], -0.0279; in assay [17] it was -0.0769; in assay [18], -0.103; in assay [19] it was 0.086; in assay [20] it was 0.748. The z-score in assay [4] was 0.0483 (inactive); in assay [12], 0.081.
Consider `O=C1C2=CC[C@H]3C(=O)N(Cc4ccccc4)C(=O)[C@H]3[C@H]2[C@H](O)[C@@H]2O[C@H]12`, for which the composite z-score is 1.47 in assay [1]; -0.211 in assay [2]; -0.417 in [3]; 0.0121 in assay [5]; -0.569 in assay [6]; 0.41 in assay [7]. Besides, the composite z-score in assay [8] was -0.1; in [9], 0.245; in [10], -0.0664; in [11], -0.695; in assay [13], 0.101; in assay [14], -0.476. Moreover, the composite z-score was -0.65 in assay [15]; -0.129 in [16]; -0.0553 in assay [17]; -0.158 in assay [18]; 0.237 in [19]; 0.0012 in assay [20]. Also, the z-score in assay [4] was 6.91 (inactive); in assay [12] it was -5.09.
As to `O=C1CCCC=C1C(O)COCc1ccccc1` (stereo not given), the composite z-score in assay [1] is 0.179; in assay [2] it was -0.32; in assay [3] it was -0.344; in assay [5], -0.146; in [6] it was -1.62; in assay [7], -0.137. For the same molecule, the composite z-score was -0.171 in assay [8]; -0.126 in assay [9]; 0.53 in [10]; -1.61 in assay [11]; -0.0061 in assay [13]; -0.0384 in assay [14]. For the same molecule, the composite z-score in assay [15] was -1.3; in assay [16], 0.026; in assay [17], -0.269; in assay [18], -0.172; in assay [19], 0.381; in [20] it was 0.032. The values for the z-score in assay [4] and in assay [12] were -0.0937 (inactive) and -0.45, respectively.
Turning to `O=C1[C@H]2CCn3c(=O)n(Cc4cc5c(cc4Cl)OCO5)c(=O)n3[C@H]2[C@H](O)[C@@H]2O[C@H]12`, the composite z-score in [1] is 0.652; in [2], -0.374; in [3], -0.604; in assay [5], -0.41; in [6], -0.734; in assay [7], 0.413. In addition, the composite z-score is -0.0989 in assay [8]; 0.552 in [9]; 0.73 in assay [10]; -0.552 in assay [11]; 0.269 in assay [13]; -0.806 in [14]. Besides, the composite z-score in [15] was -0.697; in assay [16], -0.295; in assay [17] it was -0.237; in assay [18], -0.492; in assay [19], 0.054; in assay [20] it was 0.389. The z-score in [4] was 0.726 (inactive); in assay [12], -1.94.
With `COC(=O)[C@@H]1CC[C@H](C)[C@@H](c2ccc(Br)cc2)N1C[C@@H](O)CN=[N+]=[N-]`, the composite z-score in assay [1] was 0.0292; in [2], -0.0196; in [3], -0.304; in assay [5], 0.189; in [6] it was 0.078; in [7] it was 0.532. The composite z-score is 0.0985 in assay [8]; 0.356 in assay [9]; -0.28 in assay [10]; 0.29 in assay [11]; 0.445 in assay [13]; -0.178 in [14]. Further, the composite z-score in assay [15] is -0.437; in assay [16], -0.0403; in assay [17], 0.0494; in [18], -0.0103; in assay [19] it was 0.289; in [20], -0.291. For the same molecule, the values for the z-score in assay [4] and in [12] were -1.34 (inactive) and -0.779, respectively.
Take `O=C1[C@H]2[C@H]3[C@H](O)[C@H](O)CC(=NOCc4ccccc4)[C@@H]3CC[C@H]2C(=O)N1c1cccc(Oc2ccccc2)c1`: the composite z-score in assay [1] is 1.03; in [2], -0.173; in assay [3], -0.186; in assay [5], 0.485; in [6], 0.38; in assay [7], 0.201. The composite z-score in [8] is 0.48; in assay [9], 0.0072; in assay [10], -0.202; in assay [11] it was 1.32; in assay [13], -0.0065; in assay [14] it was -0.0299. Also, the composite z-score in assay [15] was -0.699; in assay [16] it was -0.096; in [17], 0.0639; in assay [18] it was 0.0051; in assay [19] it was 0.902; in assay [20] it was 0.626. In addition, the z-score in [4] is -0.055 (inactive); in assay [12] it was 0.0134.

Source of the values: PubChem BioAssay.
